# Laboratory results taken from PubChem BioAssay (NCATS).
# “And” between values parts separate entries of the source, which are not always exact repeats. Equal entries are not always repeated. Results filed as inconclusive are left out. The source made the active and inactive calls. Unless noted, calls follow the shape of the dose curve; as a rule, active = well fitted curve in the direction sought with a large enough effect; inconclusive = small, poorly fitted or top-dose-only effect, or another doubt; inactive = no such curve, though single readings can be large; an effect the other way counts as inactive or inconclusive.
# Assays:
# [1] = biological target: Calcium and integrin-binding protein 1 (Homo sapiens) (UniProt Q99828); experiment: Primary qHTS for Identification of Calcium Integrin Binding Protein 1 (CIB1) Competitor (AID 1508620);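 also: GST tagged CIB1 binding a fluorescein labelled alphaIIb integrin peptide tracer; top concentration of the series differs between compounds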
# Chain of Calcium and integrin-binding protein 1 (Homo sapiens) (Q99828 whole entry, looked up): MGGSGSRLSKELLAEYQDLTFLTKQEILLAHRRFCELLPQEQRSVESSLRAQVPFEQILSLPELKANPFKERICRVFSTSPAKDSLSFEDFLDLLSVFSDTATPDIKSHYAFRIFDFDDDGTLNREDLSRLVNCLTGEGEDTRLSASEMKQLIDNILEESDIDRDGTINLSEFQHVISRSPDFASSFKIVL
# Method in brief: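 CIB1-GST (1 uM final) and compound incubated 15 min at room temperature before adding FITC-alphaIIb peptide tracer (100 nM final). Competition for binding read by fluorescence polarization (ex 480, em 540) after another 15 min at room temperature.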
# [2] = biological target: Cytochrome P450 2C9 (Homo sapiens) (UniProt P11712); experiment: Cytochrome P450 family 2 subfamily C member 9 (CYP2C9) small molecule antagonists: luciferase biochemical (cell-free) qHTS assay (AID 1645842; active = well fitted curve in the direction sought with a large enough effect in the repeat runs; an effect the other way counts as inactive or inconclusive; also: nearly all actives have a fitted effect of over 55% in size; also: potency is read from the fitted curve at half-maximal effect)
# Chain of Cytochrome P450 2C9 (Homo sapiens) (P11712 whole entry, looked up): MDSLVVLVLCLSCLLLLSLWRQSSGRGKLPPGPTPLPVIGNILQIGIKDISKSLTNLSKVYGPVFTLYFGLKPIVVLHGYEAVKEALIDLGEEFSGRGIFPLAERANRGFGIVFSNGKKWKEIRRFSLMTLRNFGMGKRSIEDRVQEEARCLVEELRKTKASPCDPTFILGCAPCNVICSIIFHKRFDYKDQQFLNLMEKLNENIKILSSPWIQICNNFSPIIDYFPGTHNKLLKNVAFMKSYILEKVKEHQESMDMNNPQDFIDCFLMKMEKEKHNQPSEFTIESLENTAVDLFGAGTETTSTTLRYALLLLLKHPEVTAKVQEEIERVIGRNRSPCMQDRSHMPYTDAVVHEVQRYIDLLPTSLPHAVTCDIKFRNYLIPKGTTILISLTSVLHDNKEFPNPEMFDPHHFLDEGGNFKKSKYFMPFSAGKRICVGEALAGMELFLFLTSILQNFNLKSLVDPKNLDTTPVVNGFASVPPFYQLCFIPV
# Method in brief: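 P450-Glo CYP2C9 system: proluciferin substrate with enzyme in mix containing 0.4% BSA, 10 min at room temperature, then NADPH regeneration solution added and incubated 1 h at 37C. Detection reagent stopped reaction; luminescence read after 20 min as RLU.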
# [3] = Primary qHTS for inhibitors of nuclear receptor binding SET domain protein 2 (NSD2) in an isogenic RCH-ACV NSD2 p.E1099K mutant (9B) (AID 1645876); also: nearly all actives have a fitted effect of over 70% in size; also: potency is read from the fitted curve at half-maximal effect
# [4] = Primary qHTS for inhibitors of nuclear receptor binding SET domain protein 2 (NSD2) in an RCH-ACV wild type WT cells (2C) (AID 1645877); also: nearly all actives have a fitted effect of over 70% in size; also: potency is read from the fitted curve at half-maximal effect
# [5] = Primary qHTS for small molecule stabilizers of the endoplasmic reticulum resident proteome: Secreted ER Calcium Modulated Protein (SERCaMP) assay (AID 1508630)
# Method in brief: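 The SH-SY5Y reporter protocol was run at 3 concentrations up to 38.3 uM (primary) or 11 concentrations (follow-up): 16 h compound, 100 nM thapsigargin for 4 h, then extracellular luciferase luminescence.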
# [6] = biological target: N-terminal Xaa-Pro-Lys N-methyltransferase 1 (Homo sapiens) (UniProt Q9BV86); experiment: Confirmatory qHTS for Inhibitors of N-terminal methyltransferase 1 (NTMT1): MTaseGlo Assay (AID 1645874); also: potency is read from the fitted curve at half-maximal effect; nearly all actives have a fitted effect of over 65% in size
# Chain of N-terminal Xaa-Pro-Lys N-methyltransferase 1 (Homo sapiens) (Q9BV86 whole entry, looked up): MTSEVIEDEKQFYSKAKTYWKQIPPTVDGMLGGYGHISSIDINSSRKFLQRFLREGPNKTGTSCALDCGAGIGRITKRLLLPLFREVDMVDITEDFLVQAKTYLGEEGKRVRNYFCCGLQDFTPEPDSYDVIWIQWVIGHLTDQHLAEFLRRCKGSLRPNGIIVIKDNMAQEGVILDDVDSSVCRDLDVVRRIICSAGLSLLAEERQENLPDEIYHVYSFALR
# Method in brief: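 SPKRIA peptide at 1 uM was methylated by 125 nM NTMT1 using 100 uM SAM over 30 min at room temperature, following a 15 min compound preincubation. Product SAH was detected luminescently.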
# [7] = biological target: Cytochrome P450 2D6 (Homo sapiens) (UniProt P10635); experiment: Cytochrome P450 family 2 subfamily D member 6 (CYP2D6) small molecule antagonists: luciferase biochemical (cell-free) qHTS assay (AID 1645840; active = well fitted curve in the direction sought with a large enough effect in the repeat runs; an effect the other way counts as inactive or inconclusive; also: nearly all actives have a fitted effect of over 55% in size; also: potency is read from the fitted curve at half-maximal effect)
# Chain of Cytochrome P450 2D6 (Homo sapiens) (P10635 whole entry, looked up): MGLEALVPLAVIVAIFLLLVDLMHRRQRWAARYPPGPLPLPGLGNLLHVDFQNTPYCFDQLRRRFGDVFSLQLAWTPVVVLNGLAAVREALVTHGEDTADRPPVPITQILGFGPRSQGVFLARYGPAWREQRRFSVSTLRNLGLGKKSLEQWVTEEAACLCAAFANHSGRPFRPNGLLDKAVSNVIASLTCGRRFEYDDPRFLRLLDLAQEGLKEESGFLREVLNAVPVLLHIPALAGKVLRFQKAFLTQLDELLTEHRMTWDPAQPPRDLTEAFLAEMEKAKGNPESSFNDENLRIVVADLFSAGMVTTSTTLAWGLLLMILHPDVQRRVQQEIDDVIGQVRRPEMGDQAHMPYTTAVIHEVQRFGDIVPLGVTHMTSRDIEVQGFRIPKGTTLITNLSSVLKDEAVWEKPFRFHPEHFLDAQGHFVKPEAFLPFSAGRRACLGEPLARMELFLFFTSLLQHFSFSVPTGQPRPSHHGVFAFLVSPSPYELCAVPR
# Method in brief: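 P450-Glo CYP2D6 system: proluciferin substrate converted by enzyme to luciferin, read by luminescence proportional to activity. Enzyme-substrate mix with compound 10 min at room temperature, then NADPH regeneration 1 h before detection reagent.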
compound,measurement,setting,value
COc1ccc(C2CC(c3ccccc3)=NN2c2ccc(S(N)(=O)=O)cc2)cc1 (stereo not drawn),Potency,[1],inactive
same,Potency,[2],6.74 µM (active)
C[C@@H]1CCN(C(=O)CC#N)C[C@H]1N(C)c1ncnc2[nH]ccc12,Potency,[1],inactive
same,Potency,[2],inactive
Cc1ccc(Nc2cc(-c3cccc(N4C(=O)c5ccccc5C4=O)c3)ncn2)cc1NS(C)(=O)=O,Potency,[1],inactive
same,Potency,[2],1.07 µM (active)
same,Potency,[3],16.6 µM (active)
same,Potency,[4],18.6 µM (active)
NC(=O)c1ccc2nc(-c3ccc(Oc4ccc(Cl)cc4)cc3)[nH]c2c1,Potency,[1],inactive
same,Potency,[3],14.5 µM (active) and 23.1 µM (active)
same,Potency,[4],16.6 µM (active) and 16.4 µM (active)
CCOC(CN1C(=O)[C@](CC(=O)Nc2ccc(C)cc2)(NC(=O)Nc2ccc(C)cc2)c2ccccc21)OCC,Potency,[1],inactive
same,Potency,[3],10.5 µM (active)
same,Potency,[4],6.61 µM (active)
O=C(Nc1cc(Cl)cc2c1[nH]c1cnccc12)c1cccnc1,Potency,[1],inactive
same,Potency,[3],inactive
same,Potency,[4],inactive
NC1CCC(Nc2nc(Nc3ccc(C(=O)N4CCCCC4)cc3)c3ncn(-c4cccc(F)c4)c3n2)CC1 (stereo not drawn),Potency,[1],inactive
same,Potency,[3],1.84 µM (active)
O=C(Nc1c(Cl)cncc1Cl)c1ccc(OC(F)F)c(OCC2CC2)c1,Potency,[1],inactive
same,Potency,[3],inactive
N#Cc1ccc(NC(=O)Nc2ccccc2Br)c2n[nH]nc12,Potency,[1],inactive
same,Potency,[3],inactive
same,Potency,[4],inactive
O=C(NCc1ccncc1)C12C[C@H]3C[C@@H](C1)CC(c1ccc(Cl)cc1)(C3)C2,Potency,[5],inactive
CC[C@@]1(O)C[C@H](O[C@H]2C[C@H](N(C)C)[C@H](O[C@H]3C[C@H](O)[C@H](O[C@H]4CCC(=O)[C@H](C)O4)[C@H](C)O3)[C@H](C)O2)c2c(cc3c(c2O)C(=O)c2c(O)cccc2C3=O)[C@@H]1C(=O)OC,Potency,[5],inactive
same,Potency,[3],2.63 µM (active)
CCS(=O)(=O)N1CC(CC#N)(n2cc(-c3ncnc4[nH]ccc34)cn2)C1,Potency,[5],inactive
same,Potency,[2],inactive
same,Potency,[3],18.6 µM (active)
same,Potency,[4],16.6 µM (active)
Cc1cccc(Nc2nc(-c3ccncc3)cs2)c1,Potency,[2],0.268 µM (active)
same,Potency,[6],2.82 µM (active)
same,Potency,[3],10.3 µM (active) and 11.8 µM (active)
same,Potency,[4],10.3 µM (active) and 13.2 µM (active)
Nc1ncnc2c1nc(Cl)n2[C@@H]1O[C@H](CO)[C@@H](O)[C@@H]1O,Potency,[5],inactive
same,Potency,[3],18.6 µM (active)
COc1cc(N2CCC(N3CCN(C)CC3)CC2)ccc1Nc1ncc(Cl)c(Nc2ccccc2S(=O)(=O)C(C)C)n1,Potency,[5],inactive
same,Potency,[3],1.29 µM (active) and 3.72 µM (active)
O=C(Nc1ccccc1Br)N[C@@H]1CCN(c2ccc(C(F)(F)F)cn2)C1,Potency,[5],inactive
same,Potency,[7],15.1 µM (active)
same,Potency,[2],23.9 µM (active)
CC(C)C(=O)Nc1ncc(-c2cc(C(F)F)nn2-c2c(Cl)cccc2Cl)s1,Potency,[5],inactive
same,Potency,[2],5.35 µM (active)
same,Potency,[3],23 µM (active)
same,Potency,[4],23 µM (active)
CC(=O)N(C)C1(c2ccccc2)CCN(CCC[C@]2(c3ccc(Cl)c(Cl)c3)CCCN(C(=O)c3ccccc3)C2)CC1,Potency,[5],inactive
same,Potency,[3],7.28 µM (active)
same,Potency,[4],5.78 µM (active)
Cc1ccc(C(C)(O)c2nc3ccccc3s2)c(C)c1 (stereo not drawn),Potency,[5],inactive
same,Potency,[2],3.01 µM (active)
CC(C)(C)c1cc(C(=O)O)c(NC(=O)Nc2ccc3[nH]ncc3c2)s1,Potency,[5],inactive
same,Potency,[7],3.38 µM (active)
same,Potency,[2],0.477 µM (active)
same,Potency,[3],inactive
O=C(O)c1cc(O)c2c(c1)C(=O)c1cccc(O)c1C2=O,Potency,[3],inactive
same,Potency,[4],inactive
COCCOC(=O)C1=C(C)NC2=C(C(=O)CC(c3ccccc3OC)C2)C1c1cccc(O)c1 (stereo not drawn),Potency,[2],1.69 µM (active)
same,Potency,[3],4.68 µM (active) and 3.65 µM (active)
O=c1cc(-c2ccccc2)oc2cc(O)cc(O)c12,Potency,[3],16.6 µM (active)
CC1(C)O[C@H]2C[C@@H]3[C@H]4CCC5=CC(=O)C=C[C@]5(C)[C@@]4(F)[C@@H](O)C[C@]3(C)[C@]2(C(=O)CO)O1,Potency,[5],inactive
NS(=O)(=O)c1cccc2c1C(=O)c1cccc(O)c1C2=O,Potency,[3],1.66 µM (active)
same,Potency,[4],0.742 µM (active)
CC=C(C)C(=O)O[C@H]1C(C)=C[C@]23C(=O)[C@@H](C=C(CO)[C@@H](O)[C@]12O)[C@H]1[C@@H](C[C@H]3C)C1(C)C,Potency,[5],inactive
CCn1c(C(=O)N(C2CC2)C2CC2)cc2c3c(ncn3C)c(Nc3cc(C)n(C)n3)nc21,Potency,[5],inactive
same,Potency,[7],inactive
same,Potency,[2],7.56 µM (active)
same,Potency,[3],11.5 µM (active) and 16.6 µM (active)
